Results on eight compounds are retold here after PubChem BioAssay (NCI).

Compounds without any hit were thinned out: in the full panel of roughly 83,000, 20% have a hit.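 Each cell line was grown in a 96-well plate and treated with one concentration of compound for 48 hours. Values below 10 were considered active.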 Unmarked numbers belong to inactive results. Activity calls are given as the source filed them.

Assay in all cases: NCI-60 one-dose screen, 48 h (100 = growth as untreated, 0 = no growth, -100 = all killed)
Assay [1] deals with DU-145 prostate. As to conditions: 10 µM unless noted.
The subject of assay [2] is K-562 leukemia. As to conditions: 10 µM unless noted.
For assay [3], the system named is MALME-3M melanoma. The note with it: 10 µM unless noted.
Assay [4] has as its system MDA-MB-231 breast. As to conditions: 10 µM unless noted.
Assay [5] deals with RXF 393 renal. The note with it: 10 µM unless noted.
Assay [6] deals with SF-268 CNS. The note with it: 10 µM unless noted.
Assay [7] has as its system SF-295 CNS. The note with it: 10 µM unless noted.
Assay [8] concerns UACC-257 melanoma. The note with it: 10 µM unless noted.
Assay [9] has as its system HCT-15 colon. As to conditions: 10 µM unless noted.
Assay [10] deals with HT29 colon. As to conditions: 10 µM unless noted.
In assay [11] the test system is SNB-75 CNS. As to conditions: 10 µM unless noted.
For assay [12], the system named is SNB-19 CNS. The note with it: 10 µM unless noted.
Assay [13] relates to U251 CNS. As to conditions: 10 µM unless noted.
Assay [14] has as its system PC-3 prostate. The note with it: 10 µM unless noted.
Assay [15] deals with SK-MEL-5 melanoma. As to conditions: 10 µM unless noted.
In assay [16] the test system is UACC-62 melanoma. As to conditions: 10 µM unless noted.
The test system of assay [17] is LOX IMVI melanoma. The note with it: 10 µM.
Assay [18] has as its system SK-MEL-28 melanoma. As to conditions: 10 µM unless noted.
The subject of assay [19] is SF-539 CNS. The note with it: 10 µM unless noted.
The test system of assay [20] is M14 melanoma. The note with it: 10 µM unless noted.

For `NC(=S)N/N=C\c1nccc2c(N)cccc12`, the growth was 11% in assay [1]; 14.2% in assay [2]; 3.21% (active) in [3]; 49% in assay [4]; 35.8% in assay [5]; 8.21% (active) in assay [6]. The growth was -15.5% (active) in [7]; 7.45% (active) in assay [8]; 29.6% in [9]; 37.9% in assay [10]; 13.6% in [11]; 30.1% in [12]. For the same compound, the growth in assay [13] is 17.8%; in [14], 46.6%; in assay [15], 10.8%; in assay [16], -29% (active); in assay [17], 5.29% (active); in assay [18], 44.6%.
Consider `N=C1C=C(N)C(=O)c2ccccc21`, for which the growth in assay [1] was -99.5% (active); in assay [2], -4.96% (active); in assay [3], -83.7% (active); in [4], -12.5% (active); in assay [5], -97.1% (active); in assay [6], -68.4% (active). For the same compound, the growth in assay [19] is -95.8% (active); in assay [8], -77.2% (active); in assay [20] it was -86.5% (active); in [9], -74.6% (active); in [10] it was -38.8% (active); in assay [11] it was -99.1% (active). The growth in assay [12] was -98.7% (active); in [14], -7.01% (active); in assay [15], -96% (active); in assay [16], -95.8% (active); in assay [17] it was -100% (active); in [18] it was -96.5% (active).
For the compound `CC(C)Nc1ccc(Nc2ccc(NC(C)C)cc2)cc1`, the growth in assay [1] was 63.1%; in assay [2], 24.6%; in [3], 35.8%; in [4], 33.3%; in [5] it was 77.5%; in assay [6] it was 63.5%. Also, the growth in assay [7] was 67.6%; in assay [8] it was 23.7%; in [20] it was 72%; in [9] it was 92.9%; in assay [10], 26.9%; in assay [11], 79.7%. Moreover, the growth is 28.6% in assay [12]; 16.9% in assay [13]; 38.8% in [14]; 36.6% in [16]; 39.9% in assay [17].
Regarding `Cn1ccc(=Nc2ccc(NC(=O)c3ccc(N=c4ccn(C)c5ccc([N+](=O)[O-])cc45)cc3)cc2)cc1`, the growth in [1] is 47%; in [2], 96%; in assay [3], 61.9%; in [4], 56.6%; in assay [5] it was -0.0973% (active); in assay [6] it was 37.1%. Moreover, the growth in [7] was 105%; in assay [8], 86.9%; in [20], 76.8%; in assay [9] it was 98.2%; in assay [10] it was 73%; in [11], -9.29% (active). For the same compound, the growth is -5.19% (active) in [12]; -17.5% (active) in assay [13]; 44% in assay [14]; 89.8% in assay [15]; 70.1% in [16]; 56.2% in assay [17]. Further, in assay [18], the growth was 87.3%.
Turning to `Cc1cccc2c(N)c3ccccc3nc12`, the growth in [1] was 6.74% (active); in assay [2], 6.25% (active); in assay [3], -37.2% (active); in assay [4], -24.2% (active); in assay [5] it was -48.2% (active); in assay [6], -1.12% (active). In addition, the growth in [7] was 5.09% (active); in [8], -22.2% (active); in assay [20] it was -55% (active); in [9] it was -8.39% (active); in assay [10], -7.57% (active); in assay [11], 2.93% (active). The growth in [12] was 27.5%; in assay [13], -17.6% (active); in assay [14], -18.7% (active); in [15], -77.2% (active); in assay [16], -57.6% (active); in [17], -57.3% (active). Further, the growth in assay [18] is -41.1% (active).
Take `Clc1ccc(-n2ncc3c(NCCCN4CCOCC4)ncnc32)cc1`: the growth is 104% in assay [1]; 94.2% in assay [2]; 95.7% in assay [3]; 83.2% in assay [4]; 90.3% in assay [5]; 99.1% in assay [6]. Also, the growth in assay [7] was 99.4%; in [19], 97%; in assay [20], 97.2%; in assay [9] it was 96.6%; in assay [10], 105%; in assay [11], 89.6%. In addition, the growth in assay [12] is 102%; in assay [13], 93.1%; in assay [14] it was 87.5%; in [15], 83.5%; in assay [16], 110%; in assay [17], 88.8%. For the same compound, the growth in [18] was 94.6%.
For the compound `CN(C)c1ccc(/C=C/c2nccc3ccccc23)cc1`, the growth in assay [1] is 101%; in assay [2] it was 92.8%; in [3] it was 110%; in [4], 51.3%; in [5] it was 102%; in assay [6], 97.2%. In addition, the growth in [7] was 79.1%; in assay [19], 99%; in assay [20], 88.8%; in assay [9] it was 66.4%; in assay [10] it was 98.6%; in assay [11], 98.8%. Further, the growth is 79.4% in [12]; 83.4% in [14]; 86.7% in assay [15]; 60.9% in [16]; 87.8% in assay [17].
On to `Cc1cc(N/N=C/c2ccccn2)nc2ccccc12`, for which the growth was 18.2% in assay [1]; 9.21% (active) in assay [2]; 8.16% (active) in [3]; 42% in assay [4]; 8.96% (active) in [5]; 5.12% (active) in assay [6]. Moreover, the growth in assay [19] is -37.8% (active); in [8] it was -22.6% (active); in assay [20] it was -39.7% (active); in [10], 20.3%; in assay [11], 30.8%; in assay [12], 24.6%. Also, the growth is 4.92% (active) in [13]; 28.3% in assay [14]; -46.5% (active) in assay [16]; 4.97% (active) in assay [17]; 18.1% in [18].
